The results in this text go back to the OligoGym collection.
Further: reference of the scale not given here.

One test concerns the target EHD3. The test is described as follows: pooled miR-30 sensor sort-seq; sequence = guide strand. The settings on record: shRNA.
In turn, TTGACCAGCTCCTTCTTCTTGT yielded a sensor-assay potency score (higher = more potent) of 0.288.
TTGATGACTTCTGAGAACTCAT: the sensor-assay potency score (higher = more potent) was -0.245.
On the same count and under the same terms, the figure for TAGGAAAGAACAGAGCTCCTGG is 0.716.
Same read-out and setting: the figure for TTGATGAGGTCGTTGAGCTTGC is 0.159.
In the case of TTCAGCACCACTCGCATCTTGT, the sensor-assay potency score (higher = more potent) was -0.387.
In turn, TCGAAGAGCAGAATGATGCGGT returned a sensor-assay potency score (higher = more potent) of 0.407.
On the same count and under the same terms, the figure for AAACTCGTCGTCGTCCAGCATG is -1.38; for TTCTTCTTGTTGTCCTTCCCGA it is -0.7; for TTTCTTGGGATCCACCACCAGG it is -1.36.
For TTGTCCTTCCCGAACACCGAGG, the sensor-assay potency score (higher = more potent) is -1.14.
TGCAAACTCGTCGTCGTCCAGC: the sensor-assay potency score (higher = more potent) was -1.01.

Another test has as its target EHMT2. The description is as above. The conditions noted are these: shRNA.
For the sequence TTAGTTGTTCAGTTAGAGCTTC, the sensor-assay potency score (higher = more potent) turned out to be 0.313.
Same read-out and setting: the figure for TTCTTCTTGGCCTTGCGCCGGC is -0.437; for TTGACGTCCACCTGTCCTGTGC it is -0.646.
Sequence TTGAGCTTCAGAAGCATCCTCC came in with a sensor-assay potency score (higher = more potent) of 0.398.
As to TTGCTCTGCTGGTCGCTCTGGA, the sensor-assay potency score (higher = more potent) was -0.425.
ATCCTTGTTGTCTAAGTCGAAG gave a sensor-assay potency score (higher = more potent) of -1.84.
TTACACTCGAAAATCAGCGGAG displayed a sensor-assay potency score (higher = more potent) of -0.173.
In turn, TAGCATGCGGATCACCTCGATG gave a sensor-assay potency score (higher = more potent) of -1.39.
Sequence TTGAGTTGAAGCGCAAACCACA registered a sensor-assay potency score (higher = more potent) of -1.4.
In turn, TAGAGCTTCAACTTCAGACTTG had a sensor-assay potency score (higher = more potent) of 0.68.
Consider TGAGTGGACATCATCACTCATG, for which the sensor-assay potency score (higher = more potent) was -1.27.
Take TTCATGGTGGACGTCTCGCAGT: the sensor-assay potency score (higher = more potent) is -1.22.

The target in the next test is EID2B. The test is described as above. The settings on record: shRNA.
Sequence TAACTAAACTGGCACAGCCTGC displayed a sensor-assay potency score (higher = more potent) of -0.861.
ATACTCGCGGAACAACAGCTGC: the sensor-assay potency score (higher = more potent) is -1.3.
In turn, TTGACATGACCACAAATTGTGA displayed a sensor-assay potency score (higher = more potent) of -1.04.
Still for that read-out and setting: the figure for TTCTATTGAATATTTACTGTTC is 0.0406; for TTTTTTCTCATATCTTTGCAAA it is -1.11.
On the same count and under the same terms, the figure for TTTTCTTTCATCACTTAGGTTC is -0.263.
For TATCTTTGCAAAACCATCCTTT, the sensor-assay potency score (higher = more potent) was -0.0384.
For the sequence TCGCGGAACAACAGCTGCCGGT, the sensor-assay potency score (higher = more potent) was -1.55.
The same measure, in the same setting: the figure for TAAGTCAGAAGTGTCTTGGGAC is 0.252; for TTCCTGACAACTCTATTTCTTT it is -0.963; for TAAACTGGCACAGCCTGCCTGT it is -0.54.
TTTTCTATTGAATATTTACTGT registered a sensor-assay potency score (higher = more potent) of -0.85.

The target in the next test is EIF1. The test is described as above. The settings on record: shRNA.
AATTACTTCTCCATATTCCGGA: the sensor-assay potency score (higher = more potent) was found to be 0.541.
The sequence TTTTATCGTAATCATCAGCGAT came in with a sensor-assay potency score (higher = more potent) of -0.796.
Regarding TTGCAGGCAAACTTTTTCTTAA, the sensor-assay potency score (higher = more potent) was -0.992.
On the same count and under the same terms, the figure for TCTTTTTATCGTAATCATCAGC is -0.92; for TAGTAAGGGTCTTCCTGCCGTT it is -0.658.
